Source: PubChem BioAssay
This is a sample that favours compounds with a hit; in the whole collection about 14% have one here.
Pf growth 96h: Primary qHTS for delayed death inhibitors of the malarial parasite plastid, 96 hour incubation; P. falciparum luciferase reporter growth, 96 h; Potency, µM (doses to about 28.7 µM), without a hit: at the top dose activity change, negative = inhibition, actives largely listed as inhibitors; hit rate 6.9% among 320,000; AID 504834, 2011; further: potency means the concentration at half of the fitted maximal effect
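Luminescence readout: decreased luciferase signal marks inhibited growth of reporter-expressing P. falciparum in infected red cells (2% hematocrit, 0.05% parasitemia final), exposed to compound two generations (96 h, 37 C, 5% CO2).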
MARV entry inh: qHTS for inhibitors of binding or entry into cells for Marburg Virus | Potency, µM (series often up to 37.8 µM), for the others: at the top dose activity change, negative = inhibition, hits mostly inhibitors | hit rate 1.8% among 300,000 | AID 540276, 2011 | Marburg virus pseudotyped entry inhibition, cell reporter; calls by dose curve; tested in HEK293 cells; further: potency means the concentration at half of the fitted maximal effect
HCMV antiviral: qHTS Assay for inhibitors of the human cytomegalovirus (HCMV); HFF cells, HCMV-luciferase reporter, 72 h; stronger effect = lower value; activity change, negative = inhibition, % at 57.5 µM; hit rate 4.5% among 410,000; in the data active means activity change below about -60%; inconclusive means no clear call, values can overlap the other calls; inactive means above about -39%
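Steps: HFFs plated, 16 h 37C; compounds added; HCMV-luciferase added to MOI 1 PFU/cell; 72 h 37C; OneGlo reagent, 5 min room temperature; luminescence read, normalized to controls.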
Pf growth 48h: Primary qHTS for delayed death inhibitors of the malarial parasite plastid, 48 hour incubation; P. falciparum luciferase growth in erythrocytes, 48 h; Potency, µM (titrated, usually from 28.7 µM), for inactives: at the highest dose activity change, negative = inhibition, hits mostly inhibitors; hit rate 5.9% among 310,000; further: potency means the concentration at half of the fitted maximal effect
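Compounds are pin-transferred into medium, infected erythrocytes (2% hematocrit, 0.1% parasitemia final) are added, and plates sit one parasite generation at 37 C in 5% CO2. Detection reagent is then added and luminescence measured.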
HCV inhibitor: qHTS Assay for Inhibitors of Hepatitis C Virus (HCV); Huh7.5.1 HCVcc-Cre infection, luciferase reporter, 44 h; Potency, µM (series often up to 41.8 µM), inactives show at the top dose activity change, negative = inhibition, hits mostly inhibitors; hit rate 3.4% among 340,000; AID 651820, 2012; further: potency means the concentration at half of the fitted maximal effect
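After 44 h co-culture of compound, cells and HCVcc-Cre (~0.5 moi), substrate is added for 15 min at room temperature and luciferase measured over 15 sec. Cells were seeded at 1,000/well and pre-cultured 4 h.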
LASV entry inh: qHTS for Inhibitors of binding or entry into cells for Lassa Virus; Lassa virus pseudotype entry inhibition, cell reporter; Potency, µM (titrated, usually from 37.9 µM), inactives show top-dose activity change, negative = inhibition, hits mostly inhibitors; hit rate 1.2% among 300,000; calls by dose curve; tested in HEK293 cells; further: potency means the concentration at half of the fitted maximal effect; nearly all actives have a fitted effect of over 50% in size
An asterisk follows results filed as active; ? = inconclusive; . = not tested or not shown; ! = not active in a repeat; [ ] = dose if it differs, or a comment. Unless noted, the call rests on the fitted dose curve; in most records, active means well fitted inhibition curve with a large enough effect; inconclusive means small, poorly fitted or top-dose-only effect, or another doubt; inactive means no such curve, though single readings can be large or run the other way. On the % scale 0 is the no-effect control and ±100 the full control effect.

SMILES | Pf growth 96h | MARV entry inh | HCMV antiviral | Pf growth 48h | HCV inhibitor | LASV entry inh
COc1ccc(S(=O)(=O)N(CC(=O)NC2CCCC2)c2ccccc2OC)cc1 | 12µM* | ? | -9 | ? | 9% | -1%
COc1ccc(C2C(C(=O)Nc3ccccn3)=C(C)Nc3ncnn32)c(OC)c1 (stereo not drawn) | -3% | 3% | -64* | 1% | 7% | .
C[C@H](NC(=O)[C@@H]1CCCN1C(=O)OC(C)(C)C)c1ccccc1 | . | . | -6 | . | . | .
CCc1cc2c(NCc3ccccc3)nc(C)nc2s1 | 6% | . | -84* | 163% | 7.9µM* | .
CCOc1cc(/C=N/NC(N)=O)cc(Br)c1OCC(=O)Nc1ccccc1C | 9%[5.75 µM] | 11µM* | -21 | -4% | ? | -4%
COC(=O)c1ccc(C(C(=O)NC2CCCCC2)N(Cc2ccc(F)cc2)C(=O)Cc2cccs2)cc1 (stereo not drawn) | ? | -7% | -28 | 12µM* | -2% | ?
CN(C)CCCN1c2ccccc2Sc2ccc(C(F)(F)F)cc21 | 15µM* | 6.3µM* | ? | ? | ? | 21µM*
COC(=O)c1cccc(NC(=O)c2nsc3ccccc23)c1 | . | ? | 59 | . | . | ?
CCOC(=O)c1c(NC(=O)COC(=O)c2ccc(Cl)nc2)sc(C(=O)N(C)C)c1C | -5% | 13% | -19 | ? | -9% | 17%
C=C(C)C(=O)N1CCN(C(=O)C(=C)C)c2ccccc21 | . | -8%[46.1 µM] | 65 | . | 5% | 0%[46.1 µM]
Cc1cc(=O)oc(C)c1C(=O)NCCC(C)C | 4.1µM* | ? | 17 | 25% | 15% | -1%
OCc1ccccc1-c1cnc2sc(NCc3ccc(F)cc3)nn12 | . | . | -23 | . | . | .
N#CCC(=O)Nc1ccc(C(=O)NCCC(c2ccccc2)c2ccccc2)cc1 | ? | -6%[46.1 µM] | -14 | ? | 10% | .
O=C(Nc1ccc(S(=O)(=O)Nc2cnc3ccccc3n2)cc1)c1ccc(F)cc1 | . | -13%[46.1 µM] | -10 | . | -21% | -10%
O=c1cc(-c2ccccc2)n2c(SCc3ccccc3Cl)nnc2[nH]1 | . | . | -33 | . | . | 28%[46.1 µM]
Cc1ccc(S(=O)(=O)N2CCN(CCc3ccccc3)CC2)c(C)c1 | -4% | ? | -65* | -20% | ? | -5%
CC(C)(Oc1ccc(Cl)cc1)C(=O)N(Cc1ccccc1)c1ccccn1 | 1.9µM* | ? | ? | ? | 1% | -14%
CCOC(=O)[C@]12CCCC=C1N(Cc1ccccc1)C(=O)[C@H](CC(=O)N1CCOCC1)C2 | . | . | 92 | . | . | .
O=C(Nc1ccccc1C(=O)NCC1CC1)c1cccs1 | . | . | 1 | . | . | .
CC(C)(C)P(=O)(c1ccncc1)N1CCCC1 (stereo not drawn) | 0.74µM* | -11% | -37 | ? | -3% | 0%
c1ccc(C2CN3CCSC3=N2)cc1 (stereo not drawn) | 1.9µM*! | ? | 0 | 2.7µM*! | 30% | 30%
O=C(CSc1nnc(NC(=O)c2ccco2)s1)Nc1ccc(F)cc1F | 3% | 4% | -16 | 0% | . | 1%
COCCN(CCOC)S(=O)(=O)c1ccc(NC(=O)c2cnccn2)cc1 | 9% | . | 18 | 8.3µM* | 11% | .
O=C(NN=C1C[C@@H](O)[C@H](O)[C@H]2[C@@H]3C(=O)N(C[C@@H]4CCCO4)C(=O)[C@@H]3CC[C@H]12)OCc1ccccc1 | . | ? | . | . | . | 2%[14.3 µM]
COc1ccc(-c2noc(-c3ccc(NC(C)c4ccccc4)c([N+](=O)[O-])c3)n2)cc1OC (stereo not drawn) | . | -19%[46.1 µM] | 3 | . | . | -2%[46.1 µM]
Cc1ccc(C(C[N+](=O)[O-])n2nc(C)cc2C)cc1 (stereo not drawn) | . | ? | 34 | ? | 9% | 10%
